The source of these data is paper PMC7862700, “An all-to-all approach to the identification of sequence-specific readers for epigenetic DNA modifications on cytosine”.

Holding throughout (test): DAPPL (digital affinity profiling via proximity ligation, sequencing); 10 mM Tris-HCl pH 7.5, 50 mM NaCl, 1 mM DTT, 4% glycerol, room temperature, 30 min; GST-TFs on glutathione beads, 16-mer random dsDNA library, 0.1% formaldehyde crosslink after washing; high values mean tight binding
The target in one assay is T1, FLI1 (Homo sapiens, UniProt Q01543 1-452).
T1 sequence: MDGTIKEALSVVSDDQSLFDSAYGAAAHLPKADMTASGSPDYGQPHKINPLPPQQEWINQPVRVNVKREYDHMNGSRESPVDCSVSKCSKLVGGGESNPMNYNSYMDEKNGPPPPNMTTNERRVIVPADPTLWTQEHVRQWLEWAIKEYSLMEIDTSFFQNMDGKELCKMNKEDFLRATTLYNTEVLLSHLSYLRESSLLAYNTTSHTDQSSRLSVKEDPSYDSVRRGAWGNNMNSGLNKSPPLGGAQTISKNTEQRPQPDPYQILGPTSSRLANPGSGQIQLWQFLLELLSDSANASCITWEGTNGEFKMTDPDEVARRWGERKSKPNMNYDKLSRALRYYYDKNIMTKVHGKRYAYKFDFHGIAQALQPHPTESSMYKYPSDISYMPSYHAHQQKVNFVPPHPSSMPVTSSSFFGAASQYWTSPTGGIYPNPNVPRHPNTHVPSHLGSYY
As to conditions: protein: recombinant; tags: N-terminal GST; dsDNA, one strand shown. An outline of the steps:
(§1)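 The binding signal reported is, for every hexamer, its read frequency for a factor over its read frequency for the tag-only sample. Reads came from pools of yeast-expressed, GST-fused human transcription factors on glutathione beads, barcoded with DNA and mixed with that sample, which were incubated with 200 nmole of a random double-stranded 16-mer DNA library in Tris/NaCl/DTT/glycerol buffer at room temperature for 30 min. After washing, the pools were crosslinked with 0.1% formaldehyde, proximity-ligated with BsaI/T4 ligase for 1 h at 37 °C, PCR-amplified and sequenced on an Illumina NextSeq500.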

The next assay concerns the target T2, ELK1 (Homo sapiens, UniProt P19419 1-428).
T2 sequence: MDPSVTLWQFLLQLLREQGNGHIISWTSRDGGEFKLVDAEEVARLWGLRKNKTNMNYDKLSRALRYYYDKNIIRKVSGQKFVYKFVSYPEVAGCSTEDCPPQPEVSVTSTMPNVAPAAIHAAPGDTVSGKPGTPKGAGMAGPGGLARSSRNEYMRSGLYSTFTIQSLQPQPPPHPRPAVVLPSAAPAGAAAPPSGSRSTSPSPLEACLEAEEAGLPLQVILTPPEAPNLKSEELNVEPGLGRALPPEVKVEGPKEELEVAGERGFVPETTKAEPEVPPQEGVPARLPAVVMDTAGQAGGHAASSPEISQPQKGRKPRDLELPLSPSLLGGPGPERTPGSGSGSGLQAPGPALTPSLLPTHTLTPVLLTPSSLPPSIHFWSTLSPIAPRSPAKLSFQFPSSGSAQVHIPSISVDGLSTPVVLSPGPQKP
As to conditions: protein: recombinant; tags: N-terminal GST; dsDNA, one strand shown. An outline of the steps: as §1

For another assay, the target named is T3, GABPA (Homo sapiens, UniProt Q06546 1-454).
T3 sequence: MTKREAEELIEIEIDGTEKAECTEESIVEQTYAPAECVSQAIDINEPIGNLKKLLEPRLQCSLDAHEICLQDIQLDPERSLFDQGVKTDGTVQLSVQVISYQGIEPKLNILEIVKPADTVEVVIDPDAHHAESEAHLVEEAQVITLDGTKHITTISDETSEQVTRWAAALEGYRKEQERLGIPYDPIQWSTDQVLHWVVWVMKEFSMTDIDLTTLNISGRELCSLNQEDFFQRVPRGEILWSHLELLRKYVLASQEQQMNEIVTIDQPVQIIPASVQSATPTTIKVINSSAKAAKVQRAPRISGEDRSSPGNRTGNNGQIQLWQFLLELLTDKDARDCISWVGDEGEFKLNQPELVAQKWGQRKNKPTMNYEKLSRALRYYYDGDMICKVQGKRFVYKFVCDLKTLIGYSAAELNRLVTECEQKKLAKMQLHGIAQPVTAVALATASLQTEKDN
As to conditions: protein: recombinant; tags: N-terminal GST; dsDNA, one strand shown. An outline of the steps:
as §1

The target of a further assay is T4, ERG (Homo sapiens, UniProt P11308 1-479).
T4 sequence: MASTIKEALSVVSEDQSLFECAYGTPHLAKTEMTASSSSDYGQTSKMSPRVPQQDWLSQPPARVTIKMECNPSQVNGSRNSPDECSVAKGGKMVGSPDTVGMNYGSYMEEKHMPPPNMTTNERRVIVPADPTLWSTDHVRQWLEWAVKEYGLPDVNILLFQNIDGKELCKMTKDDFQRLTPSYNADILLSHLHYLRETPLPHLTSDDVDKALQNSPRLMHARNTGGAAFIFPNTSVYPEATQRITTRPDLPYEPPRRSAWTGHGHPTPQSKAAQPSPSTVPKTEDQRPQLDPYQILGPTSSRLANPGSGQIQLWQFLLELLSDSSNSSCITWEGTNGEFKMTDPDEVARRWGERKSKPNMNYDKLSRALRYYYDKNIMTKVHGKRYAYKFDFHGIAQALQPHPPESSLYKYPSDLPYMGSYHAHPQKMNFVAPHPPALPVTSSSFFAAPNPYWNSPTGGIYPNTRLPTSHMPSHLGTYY
The note with it: protein: recombinant; tags: N-terminal GST; dsDNA, one strand shown. An outline of the steps: as §1

The target in another assay is ELF1 (Homo sapiens, UniProt P32519 1-619). The note with it: protein: recombinant; tags: N-terminal GST; dsDNA, one strand shown. An outline of the steps:
as §1

The target in another assay is T5, EHF (Homo sapiens, UniProt Q9NZC4 1-300).
T5 sequence: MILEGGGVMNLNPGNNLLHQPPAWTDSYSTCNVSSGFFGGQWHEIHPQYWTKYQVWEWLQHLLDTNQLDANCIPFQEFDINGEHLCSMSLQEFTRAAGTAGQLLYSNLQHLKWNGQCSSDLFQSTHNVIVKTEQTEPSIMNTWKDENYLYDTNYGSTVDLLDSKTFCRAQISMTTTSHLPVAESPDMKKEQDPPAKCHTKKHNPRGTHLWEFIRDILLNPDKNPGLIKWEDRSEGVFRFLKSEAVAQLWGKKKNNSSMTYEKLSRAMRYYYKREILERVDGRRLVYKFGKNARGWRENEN
As to conditions: protein: recombinant; tags: N-terminal GST; dsDNA, one strand shown. An outline of the steps:
as §1

The next assay concerns the target SPI1 (Homo sapiens, UniProt P17947 1-270). The note with it: protein: recombinant; tags: N-terminal GST; dsDNA, one strand shown. An outline of the steps: as §1
For a further assay, the target named is SPIB (Homo sapiens, UniProt Q01892 1-262). The note with it: protein: recombinant; tags: N-terminal GST; dsDNA, one strand shown. An outline of the steps:
as §1

A further assay concerns the target T6, ELK3 (Homo sapiens, UniProt P41970 1-407).
T6 sequence: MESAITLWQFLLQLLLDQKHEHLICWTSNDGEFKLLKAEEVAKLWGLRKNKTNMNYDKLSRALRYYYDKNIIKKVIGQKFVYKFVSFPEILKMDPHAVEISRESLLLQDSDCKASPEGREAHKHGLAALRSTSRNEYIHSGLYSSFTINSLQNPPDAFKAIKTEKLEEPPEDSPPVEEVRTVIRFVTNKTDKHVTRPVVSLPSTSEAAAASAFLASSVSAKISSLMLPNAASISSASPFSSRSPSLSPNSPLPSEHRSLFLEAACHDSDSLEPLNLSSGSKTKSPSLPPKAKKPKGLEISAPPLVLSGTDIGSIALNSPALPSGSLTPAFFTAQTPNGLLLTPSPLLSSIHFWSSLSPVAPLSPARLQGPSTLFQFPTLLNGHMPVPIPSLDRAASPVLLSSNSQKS
The note with it: protein: recombinant; tags: N-terminal GST; dsDNA, one strand shown. An outline of the steps: as §1

For a further assay, the target named is T7, FEV (Homo sapiens, UniProt Q99581 1-238).
T7 sequence: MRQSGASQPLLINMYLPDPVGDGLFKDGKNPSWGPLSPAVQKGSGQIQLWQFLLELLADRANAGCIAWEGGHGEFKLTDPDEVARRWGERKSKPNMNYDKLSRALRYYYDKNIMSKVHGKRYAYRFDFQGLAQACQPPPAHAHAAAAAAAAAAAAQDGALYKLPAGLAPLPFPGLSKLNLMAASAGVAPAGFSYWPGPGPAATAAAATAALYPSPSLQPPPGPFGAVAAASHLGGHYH
As to conditions: protein: recombinant; tags: N-terminal GST; dsDNA, one strand shown. An outline of the steps:
as §1

A further assay deals with ETV5 (Homo sapiens, UniProt P41161 1-510). The note with it: protein: recombinant; tags: N-terminal GST; dsDNA, one strand shown. An outline of the steps: as §1
Sequence of ETV5 (P41161 whole entry): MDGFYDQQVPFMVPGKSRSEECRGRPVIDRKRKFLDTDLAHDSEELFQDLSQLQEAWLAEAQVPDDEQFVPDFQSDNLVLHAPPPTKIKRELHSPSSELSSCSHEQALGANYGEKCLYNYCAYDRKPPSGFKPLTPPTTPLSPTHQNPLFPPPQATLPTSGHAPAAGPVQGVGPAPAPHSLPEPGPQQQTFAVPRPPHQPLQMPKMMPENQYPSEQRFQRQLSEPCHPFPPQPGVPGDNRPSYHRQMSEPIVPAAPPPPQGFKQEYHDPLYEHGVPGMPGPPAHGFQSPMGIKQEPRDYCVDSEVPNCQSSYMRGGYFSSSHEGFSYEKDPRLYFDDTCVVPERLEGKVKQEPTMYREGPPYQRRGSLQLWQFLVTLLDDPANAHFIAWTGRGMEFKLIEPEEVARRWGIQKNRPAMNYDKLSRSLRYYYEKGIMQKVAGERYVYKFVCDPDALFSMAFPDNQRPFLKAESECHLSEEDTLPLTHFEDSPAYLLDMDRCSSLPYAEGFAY
The next assay deals with HSF1 (Homo sapiens, UniProt Q00613 1-529). As to conditions: protein: recombinant; tags: N-terminal GST; chain copies: 3; dsDNA, one strand shown. An outline of the steps:
as §1

In the next assay the target is T8, SPIC (Homo sapiens, UniProt Q8N5J4 1-248).
T8 sequence: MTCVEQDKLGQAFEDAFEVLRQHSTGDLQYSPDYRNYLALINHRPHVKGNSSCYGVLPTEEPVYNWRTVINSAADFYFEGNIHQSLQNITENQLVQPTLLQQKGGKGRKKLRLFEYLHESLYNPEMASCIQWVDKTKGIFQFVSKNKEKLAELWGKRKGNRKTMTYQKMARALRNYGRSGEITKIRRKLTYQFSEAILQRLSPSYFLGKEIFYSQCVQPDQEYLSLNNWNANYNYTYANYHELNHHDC
As to conditions: protein: recombinant; tags: N-terminal GST; dsDNA, one strand shown. An outline of the steps: as §1

The target in a further assay is ELF4 (Homo sapiens, UniProt Q99607 1-663). As to conditions: protein: recombinant; tags: N-terminal GST; dsDNA, one strand shown. An outline of the steps:
as §1

For a further assay, the target named is T9, ELK4 (Homo sapiens, UniProt P28324-2 1-405).
T9 sequence: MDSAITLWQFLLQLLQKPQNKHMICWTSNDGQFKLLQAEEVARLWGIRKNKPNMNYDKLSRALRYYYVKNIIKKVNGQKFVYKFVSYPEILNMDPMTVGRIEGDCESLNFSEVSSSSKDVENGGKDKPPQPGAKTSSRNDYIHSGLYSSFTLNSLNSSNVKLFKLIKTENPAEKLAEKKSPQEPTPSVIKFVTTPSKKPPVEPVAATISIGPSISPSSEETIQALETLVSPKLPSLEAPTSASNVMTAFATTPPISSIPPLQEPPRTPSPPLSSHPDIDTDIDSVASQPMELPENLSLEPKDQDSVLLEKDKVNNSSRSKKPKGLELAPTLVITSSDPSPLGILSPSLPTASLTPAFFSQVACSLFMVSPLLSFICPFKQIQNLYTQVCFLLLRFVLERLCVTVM
The note with it: protein: recombinant; tags: N-terminal GST; dsDNA, one strand shown. An outline of the steps: as §1

A further assay deals with T10, ETV2 (Homo sapiens, UniProt O00321 1-342).
T10 sequence: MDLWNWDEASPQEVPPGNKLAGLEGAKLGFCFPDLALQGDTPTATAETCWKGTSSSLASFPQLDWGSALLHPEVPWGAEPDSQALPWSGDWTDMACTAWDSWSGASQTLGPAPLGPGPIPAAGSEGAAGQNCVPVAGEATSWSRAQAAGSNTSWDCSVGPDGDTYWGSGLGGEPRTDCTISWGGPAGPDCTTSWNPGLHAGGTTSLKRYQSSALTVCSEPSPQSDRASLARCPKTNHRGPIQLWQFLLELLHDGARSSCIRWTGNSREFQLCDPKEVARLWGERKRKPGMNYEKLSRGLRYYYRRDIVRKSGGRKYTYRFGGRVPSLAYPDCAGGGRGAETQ
As to conditions: protein: recombinant; tags: N-terminal GST; dsDNA, one strand shown. An outline of the steps: as §1

The next assay concerns the target T11, ELF3 (Homo sapiens, UniProt P78545 1-371).
T11 sequence: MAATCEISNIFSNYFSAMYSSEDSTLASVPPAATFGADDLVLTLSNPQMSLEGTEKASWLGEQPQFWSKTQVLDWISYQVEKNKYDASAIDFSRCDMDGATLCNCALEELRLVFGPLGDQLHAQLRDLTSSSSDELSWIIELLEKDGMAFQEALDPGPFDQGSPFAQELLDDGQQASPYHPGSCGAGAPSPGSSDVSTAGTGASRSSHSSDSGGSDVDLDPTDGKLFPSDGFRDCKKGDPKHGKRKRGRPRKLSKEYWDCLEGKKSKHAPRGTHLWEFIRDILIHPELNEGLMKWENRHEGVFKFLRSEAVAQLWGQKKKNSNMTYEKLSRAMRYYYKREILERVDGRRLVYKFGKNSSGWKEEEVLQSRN
As to conditions: protein: recombinant; tags: N-terminal GST; dsDNA, one strand shown. An outline of the steps: as §1

A further assay deals with CRX (Homo sapiens, UniProt O43186 1-299). As to conditions: protein: recombinant; tags: N-terminal GST; dsDNA, one strand shown. An outline of the steps:
as §1

A further assay has as its target ETV1 (Homo sapiens, UniProt P50549 1-477). As to conditions: protein: recombinant; tags: N-terminal GST; dsDNA, one strand shown. An outline of the steps:
as §1

Sequence of HSF1 (Q00613 whole entry): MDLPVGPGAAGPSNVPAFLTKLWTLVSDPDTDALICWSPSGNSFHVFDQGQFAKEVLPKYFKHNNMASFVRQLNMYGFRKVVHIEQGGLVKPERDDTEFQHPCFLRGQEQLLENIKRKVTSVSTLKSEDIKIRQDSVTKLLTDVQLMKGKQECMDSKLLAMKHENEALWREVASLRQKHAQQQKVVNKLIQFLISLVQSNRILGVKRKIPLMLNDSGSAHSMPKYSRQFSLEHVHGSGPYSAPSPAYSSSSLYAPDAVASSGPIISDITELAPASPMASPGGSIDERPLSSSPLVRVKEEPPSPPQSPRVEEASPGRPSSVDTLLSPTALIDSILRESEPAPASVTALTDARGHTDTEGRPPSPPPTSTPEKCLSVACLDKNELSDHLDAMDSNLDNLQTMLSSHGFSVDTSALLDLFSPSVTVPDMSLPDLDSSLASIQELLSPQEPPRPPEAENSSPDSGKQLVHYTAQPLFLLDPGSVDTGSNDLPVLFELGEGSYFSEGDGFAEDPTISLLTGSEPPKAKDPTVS
Sequence of ELF1 (P32519 whole entry): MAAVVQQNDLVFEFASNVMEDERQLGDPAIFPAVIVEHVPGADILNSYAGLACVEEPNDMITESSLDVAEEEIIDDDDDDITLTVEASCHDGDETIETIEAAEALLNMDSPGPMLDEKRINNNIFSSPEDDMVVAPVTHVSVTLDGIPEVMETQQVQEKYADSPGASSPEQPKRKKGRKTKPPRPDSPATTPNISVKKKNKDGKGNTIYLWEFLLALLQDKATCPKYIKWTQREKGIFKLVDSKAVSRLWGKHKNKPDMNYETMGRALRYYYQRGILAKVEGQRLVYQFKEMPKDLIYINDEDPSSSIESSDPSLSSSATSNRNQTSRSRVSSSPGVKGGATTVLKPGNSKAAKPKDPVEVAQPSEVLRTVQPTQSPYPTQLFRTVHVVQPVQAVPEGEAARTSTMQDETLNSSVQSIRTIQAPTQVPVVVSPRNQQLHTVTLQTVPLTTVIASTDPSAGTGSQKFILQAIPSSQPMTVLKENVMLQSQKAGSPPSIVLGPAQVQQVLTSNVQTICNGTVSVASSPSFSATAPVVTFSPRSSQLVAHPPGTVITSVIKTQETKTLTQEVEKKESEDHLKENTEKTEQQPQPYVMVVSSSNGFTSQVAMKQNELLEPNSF
Sequence of CRX (O43186 whole entry): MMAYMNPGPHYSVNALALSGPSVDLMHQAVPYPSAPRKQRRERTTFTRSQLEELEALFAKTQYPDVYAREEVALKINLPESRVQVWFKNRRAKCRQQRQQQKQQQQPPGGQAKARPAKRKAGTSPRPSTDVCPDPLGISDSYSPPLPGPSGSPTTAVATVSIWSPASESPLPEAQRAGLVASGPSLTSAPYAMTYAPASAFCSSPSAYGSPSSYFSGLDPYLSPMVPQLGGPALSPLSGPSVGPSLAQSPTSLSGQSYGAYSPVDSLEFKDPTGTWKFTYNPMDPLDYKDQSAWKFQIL
Sequence of SPIB (Q01892 whole entry): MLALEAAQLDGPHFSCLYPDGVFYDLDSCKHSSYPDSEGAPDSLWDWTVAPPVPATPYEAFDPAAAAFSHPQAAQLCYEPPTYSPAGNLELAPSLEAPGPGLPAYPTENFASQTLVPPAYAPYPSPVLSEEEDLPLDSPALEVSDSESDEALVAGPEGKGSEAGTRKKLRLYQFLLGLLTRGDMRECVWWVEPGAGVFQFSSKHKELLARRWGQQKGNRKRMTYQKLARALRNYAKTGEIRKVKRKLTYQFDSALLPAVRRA
Sequence of ETV1 (P50549 whole entry): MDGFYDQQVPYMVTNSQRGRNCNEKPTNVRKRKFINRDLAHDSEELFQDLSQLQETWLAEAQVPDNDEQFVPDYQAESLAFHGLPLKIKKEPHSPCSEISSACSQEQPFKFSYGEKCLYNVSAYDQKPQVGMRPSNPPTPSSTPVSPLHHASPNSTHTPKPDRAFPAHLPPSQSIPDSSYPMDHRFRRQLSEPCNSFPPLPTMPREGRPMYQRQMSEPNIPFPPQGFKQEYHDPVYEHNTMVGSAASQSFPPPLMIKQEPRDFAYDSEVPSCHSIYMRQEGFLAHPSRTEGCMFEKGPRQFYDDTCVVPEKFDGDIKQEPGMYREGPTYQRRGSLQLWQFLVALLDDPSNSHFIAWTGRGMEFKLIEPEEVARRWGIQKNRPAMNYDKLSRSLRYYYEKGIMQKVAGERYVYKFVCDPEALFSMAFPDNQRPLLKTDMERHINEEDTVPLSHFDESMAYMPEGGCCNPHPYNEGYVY
Sequence of ELF4 (Q99607 whole entry): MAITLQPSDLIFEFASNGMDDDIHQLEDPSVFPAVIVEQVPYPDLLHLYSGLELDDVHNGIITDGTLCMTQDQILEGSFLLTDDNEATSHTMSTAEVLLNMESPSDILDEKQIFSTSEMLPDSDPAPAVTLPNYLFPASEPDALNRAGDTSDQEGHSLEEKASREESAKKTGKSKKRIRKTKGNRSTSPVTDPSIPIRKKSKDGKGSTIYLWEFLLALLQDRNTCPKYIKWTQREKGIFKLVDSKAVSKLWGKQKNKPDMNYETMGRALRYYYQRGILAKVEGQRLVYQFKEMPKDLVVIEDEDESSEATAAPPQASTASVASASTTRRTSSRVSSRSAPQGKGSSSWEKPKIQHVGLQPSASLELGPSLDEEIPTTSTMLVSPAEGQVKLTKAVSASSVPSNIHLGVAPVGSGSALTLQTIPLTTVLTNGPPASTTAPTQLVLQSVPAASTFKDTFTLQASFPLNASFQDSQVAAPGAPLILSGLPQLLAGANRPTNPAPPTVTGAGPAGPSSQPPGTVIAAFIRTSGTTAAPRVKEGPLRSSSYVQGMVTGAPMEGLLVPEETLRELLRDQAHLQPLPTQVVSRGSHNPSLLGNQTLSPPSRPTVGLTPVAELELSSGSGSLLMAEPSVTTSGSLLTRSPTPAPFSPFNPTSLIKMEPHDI

TTATAG: the binding signal was 1.13 fold enrichment (6-mer frequency, TF over GST control) with FLI1; 1.09 fold enrichment (6-mer frequency, TF over GST control) with ELK1; 1.22 fold enrichment (6-mer frequency, TF over GST control) with GABPA; 1.04 fold enrichment (6-mer frequency, TF over GST control) with ERG; 1.2 fold enrichment (6-mer frequency, TF over GST control) in the assay with ELF1; 1.25 fold enrichment (6-mer frequency, TF over GST control) in the assay with EHF. Further, the binding signal with SPI1 was 1.2 fold enrichment (6-mer frequency, TF over GST control); with SPIB, 1.2 fold enrichment (6-mer frequency, TF over GST control); with ELK3 it was 1.03 fold enrichment (6-mer frequency, TF over GST control); with FEV, 1.17 fold enrichment (6-mer frequency, TF over GST control); with ETV5 it was 1.29 fold enrichment (6-mer frequency, TF over GST control); with HSF1, 1.8 fold enrichment (6-mer frequency, TF over GST control). The binding signal in the assay with SPIC was 1.38 fold enrichment (6-mer frequency, TF over GST control); with ELF4 it was 1.13 fold enrichment (6-mer frequency, TF over GST control); with ELK4, 1.24 fold enrichment (6-mer frequency, TF over GST control); in the assay with ETV2 it was 1.07 fold enrichment (6-mer frequency, TF over GST control); with ELF3, 1.27 fold enrichment (6-mer frequency, TF over GST control); in the assay with CRX, 2.46 fold enrichment (6-mer frequency, TF over GST control). In the assay with ETV1, the binding signal was 1.18 fold enrichment (6-mer frequency, TF over GST control).
